# Source: the supplement of paper PMC8728848
# The entries come from a sample that favours the strongest signals as a whole.
# Assays:
# Experiment in all cases: glycan array binding signal (z-score within array); higher = stronger binding
# Conditions in all cases: glycan notation: IUPAC condensed, linker removed
# [1] = molecular target: Fuc(a1-2)Gal(b1-3)GalNAc(b1-3)Gal(b1-4)Glc
# In short: (§1)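 Arrays were curated from the Consortium for Functional Glycomics database, 3228 in total, and kept only where the protein sequence was available. Binding is expressed as a within-array Z-score. This score was averaged across arrays of the same protein sequence at different concentrations or buffers and across linkers, and negative values can be read as non-binding.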
# [2] = molecular target: Fuc(a1-2)Gal(b1-3)[Fuc(a1-4)]GlcNAc(b1-2)Man(a1-3)[Fuc(a1-2)Gal(b1-3)[Fuc(a1-4)]GlcNAc(b1-2)Man(a1-3)]Man(b1-4)GlcNAc(b1-4)GlcNAc
# In short: as §1
# [3] = molecular target: Fuc(a1-2)Gal(b1-3)[Fuc(a1-4)]GlcNAc(b1-3)[Gal(b1-4)GlcNAc(b1-6)]Gal(b1-4)Glc
# In short: as §1
# [4] = molecular target: Fuc(a1-2)Gal(b1-4)GlcNAc
# In short: as §1
# [5] = molecular target: Fuc(a1-2)Gal(b1-4)GlcNAc6S
# In short: as §1
# [6] = molecular target: Fuc(a1-2)Gal(b1-4)[Fuc(a1-3)]GlcNAc
# In short: as §1
# [7] = molecular target: Fuc(a1-2)GlcNAc
# In short: as §1
# [8] = molecular target: Fuc(a1-2)[Gal(a1-3)]Gal(b1-3)GalNAc
# In short: as §1
# [9] = molecular target: Fuc(a1-2)[Gal(a1-3)]Gal(b1-4)Glc
# In short: as §1
# [10] = molecular target: Fuc(a1-2)[Gal(a1-3)]Gal(b1-4)GlcNAc(b1-6)GalNAc
# In short: as §1
# [11] = molecular target: Fuc(a1-2)[GalNAc(a1-3)]Gal
# In short: as §1
# [12] = molecular target: Fuc(a1-2)[GalNAc(a1-3)]Gal(b1-4)GlcNAc(b1-3)GalNAc
# In short: as §1
# [13] = molecular target: Fuc(a1-3)[Gal(b1-4)]GlcNAc(b1-3)Gal(b1-4)[Fuc(a1-3)]GlcNAc(b1-3)Gal(b1-4)[Fuc(a1-3)]GlcNAc
# In short: as §1
# [14] = molecular target: Fuc(a1-3)[Gal3S(b1-4)]Glc6S
# In short: as §1
# [15] = molecular target: Gal(b1-3)GalNAc(b1-3)Gal
# In short: as §1
# [16] = molecular target: Gal(b1-3)GalNAc(b1-3)Gal(a1-4)Gal(b1-4)Glc
# In short: as §1
# [17] = molecular target: Gal(b1-3)[Fuc(a1-4)]GlcNAc(b1-3)Gal(b1-4)GlcNAc
# In short: as §1
# [18] = molecular target: Gal(b1-3)[Neu5Ac(a2-6)]GalNAc
# In short: as §1
# [19] = molecular target: Gal(b1-4)Gal
# In short: as §1
# [20] = molecular target: Gal(b1-4)GlcNAc(b1-3)Gal(b1-4)GlcNAc(b1-3)Gal(b1-4)GlcNAc(b1-2)Man(a1-3)[Gal(b1-4)GlcNAc(b1-3)Gal(b1-4)GlcNAc(b1-3)Gal(b1-4)GlcNAc(b1-2)Man(a1-6)]Man(b1-4)GlcNAc(b1-4)GlcNAc
# In short: as §1
# [21] = molecular target: Gal(b1-4)GlcNAc(b1-3)Gal(b1-4)GlcNAc(b1-3)Gal(b1-4)GlcNAc(b1-3)Gal(b1-4)GlcNAc(b1-2)Man(a1-3)[Gal(b1-4)GlcNAc(b1-3)Gal(b1-4)GlcNAc(b1-3)Gal(b1-4)GlcNAc(b1-3)Gal(b1-4)GlcNAc(b1-2)Man(a1-6)]Man(b1-4)GlcNAc(b1-4)GlcNAc
# In short: as §1
# [22] = molecular target: Gal(b1-4)GlcNAc(b1-3)Gal(b1-4)GlcNAc(b1-3)GalNAc
# In short: as §1
# [23] = molecular target: Gal(b1-4)GlcNAc(b1-3)Gal(b1-4)GlcNAc(b1-3)[Gal(b1-4)GlcNAc(b1-3)Gal(b1-4)GlcNAc(b1-6)]GalNAc
# In short: as §1
# [24] = molecular target: Gal3S(b1-3)GalNAc
# In short: as §1
# [25] = molecular target: Gal3S(b1-4)[Fuc(a1-3)]GlcNAc6S
# In short: as §1
# [26] = molecular target: Gal3S6S(b1-4)GlcNAc
# In short: as §1
# [27] = molecular target: Gal6S(b1-4)Glc
# In short: as §1
# [28] = molecular target: Gal6S(b1-4)GlcNAc
# In short: as §1
# [29] = molecular target: GalNAc(b1-4)GlcNAc(b1-2)Man(a1-3)[GalNAc(b1-4)GlcNAc(b1-2)Man(a1-6)]Man(b1-4)GlcNAc(b1-4)GlcNAc
# In short: as §1
binder,measurement,setting,value
"LTL (Lotus tetragonolobus), P19664 (protein) VSFNYTEFKDDGSLILQGDAKIWTDGRLAMPTDPLVNNPKTTRSAGRALYATPVPIWDSATGNVASFVTSFNFLFVIRELKYTPTDGLVFFLAPVGTEIPSGSTGGFLGIFDGSNGFNQFVAVEFDSYHNIWDPKSLRSSHVGIDVNSIMSLKAVNWNRVSGSLEKATIIYDSQTNILSVVMTSQNGQITTIYGTIDLKTVLPEKVSVGFSATTGNPEREKHDIYSWSFTSTLKEPEEQA",glycan array binding signal (z-score),[1],0.013
same,glycan array binding signal (z-score),[2],0.157
same,glycan array binding signal (z-score),[3],-0.265
same,glycan array binding signal (z-score),[4],0.463
same,glycan array binding signal (z-score),[5],-0.057
same,glycan array binding signal (z-score),[6],4.58
same,glycan array binding signal (z-score),[7],2.03
same,glycan array binding signal (z-score),[8],0.102
same,glycan array binding signal (z-score),[9],-0.211
same,glycan array binding signal (z-score),[10],-0.201
same,glycan array binding signal (z-score),[11],-0.25
same,glycan array binding signal (z-score),[12],-0.219
same,glycan array binding signal (z-score),[13],8.86
same,glycan array binding signal (z-score),[14],0.757
same,glycan array binding signal (z-score),[15],-0.295
same,glycan array binding signal (z-score),[16],0.007
same,glycan array binding signal (z-score),[17],-0.389
same,glycan array binding signal (z-score),[18],-0.277
same,glycan array binding signal (z-score),[19],-0.131
same,glycan array binding signal (z-score),[20],3.1
same,glycan array binding signal (z-score),[21],0.014
same,glycan array binding signal (z-score),[22],2.04
same,glycan array binding signal (z-score),[23],2.93
same,glycan array binding signal (z-score),[24],-0.003
same,glycan array binding signal (z-score),[25],-0.287
same,glycan array binding signal (z-score),[26],0.068
same,glycan array binding signal (z-score),[27],-0.131
same,glycan array binding signal (z-score),[28],-0.022
same,glycan array binding signal (z-score),[29],1.48
